Screening results from PubChem BioAssay.
Vaccinia Venus: vaccinia inhibition (Venus reporter) | AID 720580 | Potency, µM (series often up to 36.5 µM), without a hit: at the top dose activity change, negative = inhibition, hits mostly inhibitors | 330,000 compounds, 0.46% hits | Vaccinia virus Venus reporter expression, fluorescence; calls by dose curve; tested in A549 cells; also: potency is read from the fitted curve at half-maximal effect; nearly all actives have a fitted effect of over 30% in size
VACV mCherry inh: inhibitors of vaccinia virus infection (mCherry reporter signal); Potency, µM (doses to about 36.5 µM), inactives show at the highest dose activity change, negative = inhibition, hits mostly inhibitors; AID 720579; 310,000 compounds, 0.63% hits; Vaccinia virus mCherry reporter infection, fluorescence; calls by dose curve; tested in A549 cells; also: potency is read from the fitted curve at half-maximal effect; nearly all actives have a fitted effect of over 35% in size
HCMV inh: inhibitors of human cytomegalovirus. HFF cells, HCMV-luciferase reporter, 72 h; hits give low values. activity change, negative = inhibition, % at 57.5 µM. 410,000 compounds, 4.5% hits; in the data active = activity change below about -60%; inconclusive = no clear call, values can overlap the other calls; inactive = above about -39%
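Human foreskin fibroblasts infected with luciferase-reporter HCMV at MOI 1 PFU/cell, compounds at two doses. Luciferase measured 72 h post infection; normalized to buffer-only basal and Salinomycin (10uM) controls.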
LmPK inh: inhibitors of Leishmania mexicana pyruvate kinase; Q27686; 290,000 compounds, 0.37% hits; purified LmPK, Kinase-Glo ATP luminescence, 1 h; Potency, µM (highest dose often 57.5 µM), inactives show top-dose activity change, negative = inhibition, usual class: inhibitors; also: potency is read from the fitted curve at half-maximal effect
Target sequence (Q27686 whole entry, looked up): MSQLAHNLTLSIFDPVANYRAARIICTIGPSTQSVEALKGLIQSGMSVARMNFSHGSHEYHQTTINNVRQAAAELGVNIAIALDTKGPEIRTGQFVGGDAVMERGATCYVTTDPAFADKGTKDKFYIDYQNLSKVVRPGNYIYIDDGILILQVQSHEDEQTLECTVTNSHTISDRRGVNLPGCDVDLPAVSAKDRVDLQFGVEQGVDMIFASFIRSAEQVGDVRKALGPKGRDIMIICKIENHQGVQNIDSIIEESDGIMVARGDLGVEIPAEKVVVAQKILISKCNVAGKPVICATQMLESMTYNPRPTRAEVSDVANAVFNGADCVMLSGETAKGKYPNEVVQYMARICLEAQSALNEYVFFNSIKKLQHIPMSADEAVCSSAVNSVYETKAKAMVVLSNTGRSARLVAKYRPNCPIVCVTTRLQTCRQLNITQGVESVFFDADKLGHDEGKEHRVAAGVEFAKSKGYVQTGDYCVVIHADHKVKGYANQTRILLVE
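Kinase-Glo luminescence read after 1 h RT reaction of 0.1 nM LmPK with 0.5 mM PEP and 0.1 mM ADP. Activity scaled between uninhibited and enzyme-free controls.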
Tb PYK inh: T. brucei pyruvate kinase inhibition. Q57TT1. TbPYK enzyme, Kinase-Glo Plus ATP luminescence, 45 min. Potency, µM (top dose mostly 76.8 µM), inactives show at the highest dose activity, negative = inhibition, usual class: inhibitors. 410,000 compounds, 0.12% hits. AID 624173; also: potency is read from the fitted curve at half-maximal effect; nearly all actives have a fitted effect of over 50% in size
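Screened from lowest to highest concentration, compounds were pinned into TbPYK/substrate mixtures, and ADP (130 uM final) was added. Plates sat at room temperature for 45 min prior to Kinase-Glo Plus detection by luminescence.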
An asterisk follows results filed as active; i = inactive; ? = inconclusive; · = not tested or not shown; + = active, no number; [ ] = another dose, or the depositor's remark. This is a sample that favours compounds with a hit; in the whole collection about 5% have one here. Unless noted, calls follow the shape of the dose curve; as a rule, active = well fitted curve in the direction sought with a large enough effect; inconclusive = small, poorly fitted or top-dose-only effect, or another doubt; inactive = no such curve, though single readings can be large; an effect the other way counts as inactive or inconclusive. % is scaled to controls: 0 for no effect and ±100 for the full control effect.

SMILES	Vaccinia Venus	VACV mCherry inh	HCMV inh	LmPK inh	Tb PYK inh
COc1ccc(Nc2nnc(-c3ccc(C)c(S(=O)(=O)NCCO)c3)c3ccccc23)cc1C(N)=O	-7%	-4%	-14	·	-5%
Cc1ccc(S(=O)(=O)NCC(=O)OCC(=O)N(CCC#N)c2ccccc2)cc1	-2%	-16%	-64*	·	-5%
O=c1ccc2c(o1)/C(=C/C=C(Cl)Cl)CCC2	?	10µM*	-7	12%	-1%
O=c1cc(CSc2nnc(-c3cccs3)n2Cc2ccccc2)nc2sc3ccccc3n12	?	-15%	-93*	-2%	-11%
Cc1nc2ccccc2c2oc(C(=O)Nc3ccc4c(c3)OCCO4)cc12	-5%	-8%	-31	11%	0%
CN1CCN(C2Cc3cc(Cl)ccc3Sc3cc(F)ccc32)CC1 (stereo not given)	?	-19%	-78*	·	-12%
O=C(CSc1n[nH]c(-c2ccccn2)n1)Nc1ccccc1F	?	28µM*	-20	0%	4%
Cc1cccc(CN2CCN(CC(C)C)C(CCO)C2)n1 (stereo not given)	·	·	-21	3%	-1%
Cc1ccc(S(=O)(=O)Nc2ccc3c(c2)CCCN3C(=O)c2cccs2)cc1C	?	i	?	·	-8%
Cc1ccc(OCC(=O)N2N=C(C(F)(F)F)CC2(O)C(C)(C)C)cc1C (stereo not given)	·	·	-91*	8%	-2%
O=S(=O)(Nc1cc(Sc2cccc3cccnc23)c(O)c2ccccc12)c1ccc(F)cc1	56%	?	-100*	-7%	?
Cc1ccc(-c2ccc(C#N)c(=O)n2CC(=O)N(C)C)cc1	1%	-13%	-70*	4%	6%
CCCCCC(=O)N/N=C/c1ccc([N+](=O)[O-])o1	·	·	-23	-5%	4%
CCn1c(-c2ccccc2F)nc2cc(NC(C)=O)cc(C(=O)NC(c3ccccn3)C(F)(F)F)c21 (stereo not given)	-29%	i	·	·	·
O=C(Cn1nnc(-c2ccc(S(=O)(=O)N3CCCC3)cc2)n1)NCC1CCCO1 (stereo not given)	-11%	?	21	2%	-14%
Cc1c(C(=O)Nc2ccc(F)cc2)oc2ccc(S(=O)(=O)N3CCC4(CC3)OCCO4)cc12	·	·	-63*	4%	6%
O=C(NCc1cccnc1)c1ccc(COc2ccc(Cl)cc2)cc1	·	·	-86*	-2%	2%
O=S(=O)(c1cccc2cnccc12)N1CCCNCC1	-23%	-8%	·	2%	-3%
O=C(NCC(c1ccccc1)c1ccccc1)c1nn(-c2ccccc2Cl)nc1CO	-21%	-13%	-92*	·	-1%
CCCCNC(=O)C[C@@H]1C[C@@]2(C(=O)OCC)CCC=C2N(Cc2ccc3c(c2)OCO3)C1=O	-2%	32%	-8	·	-5%
COc1nc(Nc2ccc(O)cc2)nc(OC(C(F)(F)F)C(F)(F)F)n1	·	·	?	1%	-6%
COc1cc2c3nnc(-c4ccccc4)c-3cn(Cc3ccccc3F)c2cc1OC	-21%	-15%	-97*	-2%	2%
COc1cc(C(=O)NCc2cc3ccccc3n2C)cc(OC)c1OC	·	·	140	12%	3%
CCOC(=O)[C@]12Cc3ccccc3[C@H]1N(C(C)C)C(=O)c1cc(OC)ccc12	?	?	-97*	·	-22%
COc1ccc(OC)c(-c2ccnc(-n3ncc(C(=O)N4CCN(CCO)CC4)c3C3CC3)n2)c1	-4%	-11%	·	·	·
SMILES	Vaccinia Venus	VACV mCherry inh	HCMV inh	LmPK inh	Tb PYK inh
COc1ccc(-c2ccc(OC)cc2)cc1	-1%	-18%	30	·	-2%
CCCCN(C(=O)c1cccc(S(=O)(=O)N2CCN(C)CC2)c1)c1c(N)n(CCCC)c(=O)[nH]c1=O	1%	-12%	-9	·	7%
Cc1c(-n2c(SCC(C)C)nc3ccccc3c2=O)c(=O)n(-c2ccccc2)n1C	-13%	-11%	-64*	1%	1%
COc1ccccc1Nc1cc(C)nc2c(C)ccc([N+](=O)[O-])c12	-12%	i	-67*	3%	5%
Cc1ccc(C(=O)n2ncn(C)c2=S)cc1	·	·	0	-5%	?
Cc1cc(Br)cn2c(Cc3cccc(F)c3)c(-c3ccc(F)cc3)nc12	2%	2%	10	·	2%
COc1ccc(CCn2c(O)c(/C=N/N3CCCCC3)c(=O)[nH]c2=O)cc1OC	-2%	-14%	-9	4%	-15%
COC(=O)c1cc(NC(=O)c2cc(-c3ccc(C(F)(F)F)cc3)oc2C(F)(F)F)ccc1N1CCOCC1	-14%	-17%	-94*	5%	2%
CCCCCCCN(C(=O)CCl)c1ccccc1C	-19%	-19%	-83*	1%	3%
CC(=O)NCCNC(=O)C1Cc2c(-c3cccc(NC(C)=O)c3)ccnc2O1 (stereo not given)	6%	-1%	1	·	-9%
O=C(C[C@@H]1C=C[C@@H](NC(=O)C2CC2)[C@@H](CO)O1)NCc1ccccc1Cl	-2%	-8%	-62*	·	·
O=C(O)CCCCCN1C(=O)C(O)=C(C(=O)/C=C/c2ccccc2)C1c1cccc([N+](=O)[O-])c1 (stereo not given)	6%	i	-29	4%	2%
COc1ccc(S(=O)(=O)N2CCC(C(=O)NCC3CCCCC3)CC2)cc1	-7%	-11%	-2	10%	-3%
Cc1ccc(NC(=O)c2ccc3c(c2)NC(=O)c2ccccc2S3)cc1	?	?	-71*	·	-5%
C=CCc1cccc(/C=N/NC(=O)c2ccccc2OC)c1O	·	·	-97*	12%[11.5 µM]	1%
COC1C(O)C(CO)OC1n1c(Br)nc2c(=O)[nH]c(N)nc21 (stereo not given)	-9%	-12%	·	·	·
Nc1cc(C(F)(F)F)cc([N+](=O)[O-])c1N	·	·	44	3%	0%
CC(=O)N1CCc2cc(S(=O)(=O)N3c4ccccc4CC3C)ccc21 (stereo not given)	-24%	?	-77*	-1%	-5%
Cc1ccc2c(c1)N(C(=O)CCC(=O)NCCCN1CCOCC1)CC(C)O2 (stereo not given)	7%	6%	-65*	-4%	-4%
c1ccc2c(N3CCNCC3)nsc2c1	-3%	1%	-107*	-7%	1%
O=C(CCn1c(=O)c2cccn2c2cccnc21)NCc1cccc(Br)c1	-11%	-14%	-61*	·	1%
COc1ccc(Cn2c(-c3ccc(C)cc3)c[n+]3ccccc23)cc1	-7%	i	-97*	2%	-4%
COc1ccc(Cl)cc1S(=O)(=O)NC(C)C(=O)NCc1cccnc1 (stereo not given)	-1%	8%	0	9%	-1%
O=C(Nc1cc(Cl)cc(Cl)c1)c1ccc(F)c(S(=O)(=O)N2CCCC2)c1	-20%	-19%	-23	·	-4%
CN(N=Cc1ccccc1O)c1ccc2ccccc2n1	-25%	-13%	51	·	10%
CC(C)c1ccc2c(c1)CC[C@H]1[C@](C)(CN)CCC[C@]21C	-30%	?	-98*	·	1%
